Data published in PubChem BioAssay (Tox21).
Results filed as inconclusive are left out. Activity calls are given as the source filed them. Unless noted, calls follow the shape of the dose curve; as a rule, active = well fitted curve in the direction sought with a large enough effect in the repeat runs; inconclusive = weak or mixed curves; inactive = no such curve, though single readings can be large; an effect the other way counts as inactive or inconclusive.

Key:
[1] = qHTS assay for small molecule agonists of the p53 signaling pathway (AID 651631; calls by dose curve; also: nearly all actives have a fitted effect of over 15% in size)
Outline: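 Fluorescence intensity from cleaved LiveBLAzer B/G substrate (2 h, room temperature) served as the signal. Beforehand, HCT-116 reporter cells bearing p53 response elements were treated 16 h at 37 °C with DMSO-dissolved compounds.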

[2] = qHTS assay for small molecules that induce genotoxicity in human embryonic kidney cells expressing luciferase-tagged ATAD5 (AID 651632); also: nearly all actives have a fitted effect of over 15% in size
Outline: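 HEK293T cells carrying luciferase-tagged ATAD5 were given compound or DMSO vehicle and incubated 16 hr at 37C, 5% CO2. Luciferase activity was read after 30 min at room temperature with Amplite; a rise signals genotoxic stress.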

[3] = qHTS assay for small molecule agonists of the p53 signaling pathway - cell viability (AID 651633; calls by dose curve;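 also: p53RE-bla HCT reporter cells with a stable beta-lactamase p53 reporter; series mostly up to about 83 µM; nearly all actives have a fitted effect of over 30% in size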)
Outline: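 Viability counter-read: CellTiter-Glo luminescence (30 min, room temperature) in the same p53RE-bla plates. These plates had been exposed to compounds for 16 h at 37 C.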

[4] = qHTS assay for small molecules that induce genotoxicity in human embryonic kidney cells expressing luciferase-tagged ATAD5 - cell viability (AID 651634; calls by dose curve; also: nearly all actives have a fitted effect of over 25% in size)
Outline: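 HEK293T cells carrying luciferase-tagged ATAD5, 2,000 cells/well, exposed to compound for 15.5 hr at 37C. Viability read as live-cell protease activity by CellTiter-Fluor fluorescence after 30 min at 37C.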

[5] = qHTS assay to test for compound auto fluorescence at 590 nm (red) in HepG2 cells (AID 720674)
Outline: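 Red autofluorescence (Ex/Em 540/590 nm, Rose Bengal sodium equivalents) was measured in HepG2 cells, 2,000 per well in MEM plus 10% FBS, plated overnight at 37 C. Readings were taken 1 hr after adding 23 nL compound or DMSO, at 37 C and 5% CO2.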

[6] = qHTS assay to test for compound auto fluorescence at 535 nm (green) in HepG2 cells (AID 720675)
[7] = qHTS assay to test for compound auto fluorescence at 460 nm (blue) in HEK293 cells (AID 720678)
Outline: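 Blue read-out at excitation 405 nm and emission 460 nm follows overnight compound exposure of HEK293 cells at 37C in 5% CO2. Activity is given as auto fluorescence equivalency to triamterene.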

[8] = qHTS assay to test for compound auto fluorescence at 590 nm (red) in HEK293 cells (AID 720679)
Outline: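 Red channel, Ex/Em 540/590nm; signal expressed as equivalency to Rose Bengal sodium. HEK293, 2,000 cells/well, 10% dialyzed FBS; 23 nL compound pinned after 4-5 hr attachment; overnight 37C/5% CO2 before reading.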

[9] = qHTS assay to test for compound auto fluorescence at 535 nm (green) in HEK293 cells (AID 720680)
[10] = qHTS assay to test for compound auto fluorescence at 460 nm (blue) in HEK293 cell free culture (AID 720681)
Outline: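 Blue fluorescence (Ex 405/Em 460 nm, triamterene-equivalent) was read immediately after pin transfer of compound or DMSO into medium (DMEM, 10% FBS) without cells.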

[11] = qHTS assay to test for compound auto fluorescence at 535 nm (green) in HEK293 cell free culture (AID 720682)
Outline: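 Intrinsic compound fluorescence is measured in culture medium containing 10% FBS, with excitation at 485 nm and detection at 535 nm, referenced to fluorescein.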

[12] = qHTS assay to test for compound auto fluorescence at 590 nm (red) in HEK293 cell free culture (AID 720683)
Outline: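 Red-channel autofluorescence of compounds in culture medium (DMEM, 10% FBS), no cells, measured at 540/590 nm. Rose Bengal sodium is the reference fluorophore for equivalence.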

[13] = qHTS assay to test for compound auto fluorescence at 460 nm (blue) in HepG2 cell free culture (AID 720685)
Outline: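 Compound (23 nL) or DMSO pinned into cell-free MEM with 10% FBS; blue fluorescence read at 405/460 nm excitation/emission, expressed as auto-fluorescence equivalency to triamterene.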

[14] = qHTS assay to test for compound auto fluorescence at 535 nm (green) in HepG2 cell free culture (AID 720686)
[15] = qHTS assay to test for compound auto fluorescence at 460 nm (blue) in HepG2 cells (AID 720687)
Outline: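 Blue-channel autofluorescence (Ex/Em 405/460 nm, triamterene-equivalent) was measured after 1 hr compound exposure at 37 C, 5% CO2. Cells were HepG2, plated overnight at 37 C in MEM plus 10% FBS.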

[16] = molecular target: Glucocorticoid receptor (Homo sapiens) (UniProt P04150); test: qHTS assay to identify small molecule agonists of the glucocorticoid receptor (GR) signaling pathway (AID 720691; active = well fitted activation curve with a large enough effect in the signal ratio in the repeat runs, not every such curve was filed as active; the % refers to the signal ratio)
Glucocorticoid receptor (Homo sapiens), sequence (P04150 whole entry, looked up): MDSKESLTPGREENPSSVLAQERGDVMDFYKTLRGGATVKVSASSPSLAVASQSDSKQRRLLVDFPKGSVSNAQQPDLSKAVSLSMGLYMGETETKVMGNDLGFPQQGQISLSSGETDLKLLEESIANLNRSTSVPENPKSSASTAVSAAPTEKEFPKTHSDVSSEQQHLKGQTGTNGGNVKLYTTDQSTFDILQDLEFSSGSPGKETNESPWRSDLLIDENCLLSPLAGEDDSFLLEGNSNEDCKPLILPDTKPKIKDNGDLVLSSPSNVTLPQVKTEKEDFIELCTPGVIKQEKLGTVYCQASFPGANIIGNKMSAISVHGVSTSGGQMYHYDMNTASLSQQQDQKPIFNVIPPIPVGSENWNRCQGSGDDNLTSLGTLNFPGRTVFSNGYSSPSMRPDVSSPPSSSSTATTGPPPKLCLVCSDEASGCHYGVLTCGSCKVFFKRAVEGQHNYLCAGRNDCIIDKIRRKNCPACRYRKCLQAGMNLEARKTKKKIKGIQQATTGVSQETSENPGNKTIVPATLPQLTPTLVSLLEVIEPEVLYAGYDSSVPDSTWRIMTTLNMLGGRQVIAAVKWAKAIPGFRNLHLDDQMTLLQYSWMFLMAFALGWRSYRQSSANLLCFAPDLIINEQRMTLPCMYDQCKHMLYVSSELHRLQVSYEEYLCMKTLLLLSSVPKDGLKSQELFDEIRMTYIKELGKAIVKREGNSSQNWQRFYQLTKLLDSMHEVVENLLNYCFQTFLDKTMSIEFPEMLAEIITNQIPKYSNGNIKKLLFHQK
Outline: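 GR-bla HeLa cells carrying a GRE-driven beta-lactamase reporter, exposed to compounds for 18 h at 37 C. Reporter activation read as fluorescence after 2 h with LiveBLAzer B/G FRET substrate at room temperature.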

[17] = molecular target: Glucocorticoid receptor (Homo sapiens) (UniProt P04150); test: qHTS assay to identify small molecule antagonists of the glucocorticoid receptor (GR) signaling pathway (AID 720692; active = well fitted inhibition curve with a large enough effect in the signal ratio in the repeat runs, not every such curve was filed as active; the % refers to the signal ratio)
Outline: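 GR-bla HeLa cells carrying a GRE-driven beta-lactamase reporter received compound after 4 h plating, then dexamethasone (5 nM final). After 18 h at 37C, the FRET substrate was loaded for 2 h at room temperature and fluorescence read.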

[18] = qHTS assay to test for compound auto fluorescence at 590 nm (red) in HepG2 cell free culture (AID 720684)
Outline: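 Steps: dispense MEM/10% FBS medium, no cells; pin compound or DMSO vehicle; read red channel, Ex/Em 540/590 nm. Output given as Rose Bengal sodium equivalents.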

[19] = qHTS assay for small molecule disruptors of the mitochondrial membrane potential - cell viability (AID 720634; calls by dose curve;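 also: human HepG2 liver cancer cells; series mostly up to about 83 µM; nearly all actives have a fitted effect of over 20% in size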)
Outline: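 HepG2 cells, 2,000 per well, attached overnight, then treated 1 hr at 37 C, 5% CO2. Viability read as ATP by CellTiter-Glo luminescence after 30 min at room temperature. Read in the same wells as the m-MPI membrane-potential dye assay.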

[20] = qHTS assay for small molecule disruptors of the mitochondrial membrane potential (AID 720635)
Outline: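 Mitochondrial membrane potential tracked with Mito-MPS dye, red aggregates (ex 540/em 590 nm) against green monomers (ex 490/em 535 nm). Compound treatment 1 hr at 37C, dye 30 min in HepG2.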
% is scaled to controls: 0 for no effect and ±100 for the full control effect.

Oc1cc(O)c2c(c1)O[C@H](c1ccc(O)c(O)c1)[C@H](O)C2
inactive: Potency [1] | Potency [2] | Potency [3] | Potency [4] | outcome [5] | outcome [6] | Potency [7] | outcome [8] | outcome [9] | Potency [10] | outcome [11] | outcome [12] | Potency [13] | outcome [14] | Potency [15] | Potency [16] | Potency [17]

CCCCCCCCCCC1CO1 (stereo not drawn)
inactive: Potency [1] | Potency [2] | Potency [3] | Potency [4] | outcome [5] | outcome [6] | outcome [8] | outcome [9] | Potency [10] | outcome [11] | outcome [12] | outcome [18] | Potency [13] | outcome [14] | Potency [15]

CC(C)COC(=O)c1ccccc1O
inactive: Potency [1] | Potency [2] | Potency [3] | Potency [4] | outcome [5] | outcome [6] | Potency [7] | outcome [8] | outcome [11] | outcome [12] | Potency [13] | outcome [14] | Potency [15] | Potency [16] | Potency [17]

COc1ccc(NC(C)=O)cc1
inactive: Potency [1] | Potency [2] | Potency [3] | Potency [4] | outcome [5] | outcome [6] | outcome [8] | Potency [10] | outcome [11] | outcome [12] | Potency [13] | outcome [14] | Potency [15] | Potency [16] | Potency [17]

CCn1cc(C(=O)O)c(=O)c2cc(F)c(N3CCN(C)CC3)cc21
inactive: Potency [1] | Potency [2] | Potency [3] | Potency [4] | outcome [5] | outcome [6] | Potency [7] | outcome [8] | outcome [9] | Potency [10] | outcome [11] | outcome [12] | outcome [18] | Potency [13] | outcome [14] | Potency [15] | Potency [16]

CCc1cc(S(=O)(=O)O)c2cc(C(C)C)cccc1-2
inactive: Potency [1] | Potency [2] | Potency [3] | Potency [4] | outcome [5] | outcome [6] | Potency [7] | outcome [8] | outcome [9] | Potency [10] | outcome [11] | outcome [12] | outcome [18] | Potency [13] | outcome [14] | Potency [15] | Potency [16] | Potency [17]

C=C(C)C(=O)OCCC(C)OC(=O)C(=C)C (stereo not drawn)
inactive: Potency [1] | Potency [2] | Potency [3] | Potency [4] | outcome [5] | outcome [6] | Potency [7] | outcome [8] | outcome [9] | Potency [10] | outcome [11] | outcome [12] | outcome [18] | Potency [13] | outcome [14] | Potency [15] | Potency [16] | Potency [17]

NS(=O)(=O)c1cc2c(cc1Cl)NC(CSCc1ccccc1)=NS2(=O)=O
inactive: Potency [1] | Potency [2] | Potency [3] | Potency [4] | fluorescence, relative to Rose Bengal [5] -0.338% [at 18.6 µM] | fluorescence, % of fluorescein control [6] 0.0219% [at 18.6 µM] | fluorescence, % of triamterene [7] -0.0281% [at 18.6 µM] | fluorescence, % of fluorescent control [8] -0.0194% [at 18.6 µM] | fluorescence, % of fluorescein [9] -0.0376% [at 18.6 µM] | fluorescence, % of fluorescent control [10] -0.0458% [at 18.6 µM] | activity change [11] -0.222% [at 18.6 µM] | fluorescence, % of fluorescent control [12] 0.107% [at 18.6 µM] | fluorescence, % of Rose Bengal [18] 0.12% [at 18.6 µM] | fluorescence, % of fluorescent control [13] -0.0404% [at 18.6 µM] | fluorescence, % of fluorescein control [14] -0.0451% [at 18.6 µM] | fluorescence, % of fluorescent control [15] 0.19% [at 18.6 µM] | Potency [16] | Potency [17]

C=C(C)[C@H]1CC=C(C)CC1
inactive: Potency [1] | Potency [2] | Potency [3] | Potency [4] | outcome [5] | outcome [6] | Potency [7] | outcome [8] | Potency [10] | outcome [11] | outcome [12] | outcome [18] | Potency [13] | outcome [14] | Potency [15]

CCCC(C)CO (stereo not drawn)
inactive: Potency [1] | Potency [2] | Potency [3] | Potency [4] | outcome [5] | outcome [6] | Potency [7] | outcome [8] | outcome [9] | outcome [11] | outcome [12] | outcome [18] | Potency [13] | outcome [14] | Potency [16] | Potency [17]

O=C(O)C(O)[C@H](O)[C@@H](O)[C@H](O)[C@H](O)CO (stereo partly drawn)
inactive: Potency [1] | Potency [2] | Potency [3] | Potency [4] | outcome [5] | outcome [6] | Potency [7] | outcome [8] | outcome [9] | Potency [10] | outcome [11] | outcome [12] | outcome [18] | Potency [13] | outcome [14] | Potency [15] | Potency [16] | Potency [17]

CCCCNc1ccccc1
inactive: Potency [1] | Potency [2] | Potency [3] | Potency [4] | outcome [5] | outcome [6] | Potency [7] | outcome [8] | outcome [9] | outcome [11] | outcome [12] | Potency [13] | outcome [14] | Potency [15] | Potency [16] | Potency [17]

Cc1ccc(Nc2ccc(O)c3c2C(=O)c2ccccc2C3=O)cc1
inactive: Potency [1] | Potency [2] | Potency [3] | Potency [4] | outcome [5] | outcome [6] | outcome [8] | outcome [9] | Potency [10] | outcome [11] | outcome [12] | outcome [18] | Potency [13] | outcome [14] | Potency [15]

Cc1ccccc1C(=O)O
inactive: Potency [1] | Potency [3] | Potency [4] | Potency [19] | Potency [20] | outcome [5] | outcome [6] | Potency [7] | outcome [8] | outcome [9] | Potency [10] | outcome [11] | outcome [12] | outcome [18] | Potency [13] | outcome [14] | Potency [15]

CCCOCC(C)OCC(C)O (stereo not drawn)
inactive: Potency [1] | Potency [3] | Potency [4] | Potency [19] | outcome [5] | outcome [6] | Potency [7] | outcome [8] | outcome [9] | Potency [10] | outcome [11] | outcome [12] | outcome [18] | Potency [13] | outcome [14] | Potency [15] | Potency [16]

O=C(O)/C=C/c1ccc(/C=C/C(=O)O)cc1
inactive: Potency [1] | Potency [2] | Potency [3] | Potency [4] | outcome [5] | outcome [6] | outcome [8] | outcome [9] | Potency [10] | outcome [11] | outcome [12] | outcome [18] | Potency [13] | outcome [14] | Potency [16] | Potency [17]
